TDP1 cell noCPT: qHTS for Inhibitors of human tyrosyl-DNA phosphodiesterase 1 (TDP1): qHTS in cells in absence of CPT. Potency, µM (doses to about 46.2 µM), for the others: at the highest dose activity change, negative = growth inhibition, hits mostly inhibitors. AID 686978, 2013. DT40 Tdp1-/- hTDP1 cells, no CPT, ATP luminescence, 48 h. hit rate 15% among 420,000; also: % is scaled to controls: 0 for no effect and ±100 for the full control effect; nearly all actives have a fitted effect of over 55% in size
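Growth of hTDP1-complemented DT40 Tdp1-knockout cells is measured by ATP luminescence after at least 48 hr compound exposure at 37 °C, with DMSO substituting for the 20 nM CPT used in the parallel screen.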
HT1080NT lethal: qHTS for induction of synthetic lethality in tumor cells producing 2HG: qHTS for the HT-1080-NT fibrosarcoma cell line. HT-1080-NT fibrosarcoma viability, CellTiter-Glo ATP luminescence, 48 h. Potency, µM (series often up to 46.1 µM), for inactives: at the top dose activity, negative = less viability, usual class: cytotoxic. hit rate 1.6% among 360,000. AID 686970, 2013;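 also: NT is the 2HG producing partner of a matched IDH1 knockdown line; 0% = DMSO-treated cells and -100% = media-only wells without cells; nearly all actives have a fitted effect of over 55% in size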
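Compounds were tested in concentration-response format on HT-1080-NT cells for 48 hours at 37 degrees C. Cell viability came from CellTiter-Glo luminescence; curves were classified by r2, response magnitude and activity.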
DT40 TDP1 CPT: qHTS for Inhibitors of human tyrosyl-DNA phosphodiesterase 1 (TDP1): qHTS in cells in presence of CPT | AID 686979, 2013 | chicken DT40 Tdp1-/-;hTDP1 cells + 20 nM CPT, ATP luminescence, 48 h | Potency, µM (series often up to 46.2 µM), without a hit: at the highest dose activity change, negative = growth inhibition, usual class: inhibitors | hit rate 12% among 420,000; also: % is scaled to controls: 0 for no effect and ±100 for the full control effect; nearly all actives have a fitted effect of over 55% in size
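Chicken DT40 Tdp1-/- cells stably complemented with human TDP1 were seeded at 400 cells/well in medium containing 20 nM camptothecin, exposed to pin-transferred compounds, and grown at 37 °C for at least 48 hr. Viability was read as ATP luminescence.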
TGFb inhibitor: qHTS for Inhibitors of TGF-b. HepG2 CAGA-GFP TGF-b/SMAD3 reporter, GFP fluorescence, 18 h; TGF-beta stimulated, 500 pg/mL final. Potency, µM (highest dose often 46.1 µM), for the others: at the top dose activity, negative = inhibition, most hits filed as inhibitors. hit rate 1.2% among 410,000; also: % is scaled to controls: 0 for no effect and ±100 for the full control effect; nearly all actives have a fitted effect of over 65% in size
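Inhibition was scored as loss of TGF-beta-induced (500 pg/mL final, 18 hours, 37 degrees C) GFP in HEPG2 cells carrying a CAGA-GFP reporter, in DMEM with 1% FBS. Well GFP was summed per cell; Activity was normalised to unstimulated and stimulated DMSO wells, then concentration-response fitting.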
HT1080 IDH1KD tx: qHTS for induction of synthetic lethality in tumor cells producing 2HG: qHTS for the HT-1080-IDH1KD cell line. hit rate 2% among 360,000. AID 686971, 2013. HT-1080 IDH1 knockdown viability, ATP luminescence, 48 h. Potency, µM (top dose mostly 46.1 µM), for the others: top-dose activity, negative = toxicity, usual class: cytotoxic;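 also: 0% = DMSO wells and -100% = cell-free medium wells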
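Knockdown cells (IDH1KD HT-1080) received compounds 2 h after plating at 750 cells/well and were kept 48 h at 37 °C in 5% FBS RPMI. A CellTiter-Glo luminescence read gave % activity for curve fitting.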
HepG2 tox: qHTS for Inhibitors of TGF-b: Cytotox Counterscreen. Potency, µM (highest dose often 46.1 µM), for inactives: top-dose activity change, negative = cytotoxicity, usual class: cytotoxic. AID 588856, 2011. HepG2 CAGA-GFP viability, ATP luminescence, 18 h. hit rate 0.76% among 410,000
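CellTiter-Glo luminescence gave cytotoxicity after 18 hours at 37 degrees C. The cells were HepG2 CAGA-GFP in 1% FBS DMEM, stimulated with 500 pg/mL TGF-beta after compound addition. %Activity was normalised to no-cell wells (complete cell-killing) and DMSO (no toxicity), and curves were fitted and classified.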
* hit, by the source's call; ? = inconclusive; · = no result given; [ ] = dose if it differs, or a comment. Only some compounds are listed: those with a hit (about 17% of all), similar ones and a draw of the others. Calls follow the shape of the dose curve; as a rule, active = well fitted curve in the direction sought with a large enough effect; inconclusive = small, poorly fitted or top-dose-only effect, or another doubt; inactive = no such curve, though single readings can be large; an effect the other way counts as inactive or inconclusive. Potency is read from the fitted curve at half-maximal effect.

SMILES	TDP1 cell noCPT	HT1080NT lethal	DT40 TDP1 CPT	TGFb inhibitor	HT1080 IDH1KD tx	HepG2 tox
COc1cc(-c2coc3c(C(=O)NC4CCCCC4)cccc23)ccc1O	?	16.4µM*	18.4µM*	-4.9%	20.6µM*	-32.5%
COc1ccc(S(=O)(=O)N2CCOCC2)cc1NC(=O)CN1CCN(C)CC1	-1.5%	14.5%	-0.8%	5.5%	1.7%	-3.1%
Cc1ccc(NC(=O)C2CCN(S(=O)(=O)c3ccc4c(c3)CCCN4C(=O)C3CCC3)CC2)cc1	?	·	16.4µM*	?	·	-3.2%
Cc1ccc(C)c(S(=O)(=O)NCc2ccc(C(=O)N3CCCCCC3)cc2)c1	23.1µM*	-5.8%	?	-10.0%	-0.5%	-31.2%
COc1ccc(NS(=O)(=O)c2ccc(-n3cccn3)cc2)cc1OC	4.61µM*	·	5.8µM*	?	·	-21.8%
CCN(CC)c1ccc2cc(-c3nc(-c4ccc(OC)cc4)cs3)c(=O)oc2c1	14.6µM*	6.7%	?	-70.0%	9.7%	-0.3%
Cn1c(NCCO)nc2c1c(=O)n(Cc1cccc(F)c1)c(=O)n2C	-16.7%	·	6.3%	14.4%	·	-2.1%
CCc1ccc(S(=O)(=O)NCC2(N3CCOCC3)CCCCC2)cc1	?	-0.2%	?	-5.5%	-1.2%	-0.4%
CCOC1=C2[C@H]([C@H]3C(=O)N(c4ccccc4)C(=O)[C@H]3C1)[C@@H](C(C)C)N(S(=O)(=O)c1ccc(C)cc1)[C@H]2c1ccccc1	?	18.2%	?	0.3%	20.1%	3.0%
C/C(=N\NC(=O)C1CC1(c1ccccc1)c1ccccc1)c1cccc([N+](=O)[O-])c1 (stereo not drawn)	7.31µM*	18.1%	?	7.9%	10.9%	-1.1%
CC(=O)c1ccc(OCc2cc(C(=O)N(C)C(C)c3nccs3)no2)cc1 (stereo not drawn)	?	-2.9%	16.4µM*	-4.6%	-8.0%	-18.7%
COc1ccc(OC)c(C=C2CCc3ccccc3C2=O)c1	?	?	20.6µM*	-22.9%	?	3.1%
Cc1ccc(NC(c2ccccc2)c2nc3ccccc3[nH]c2=O)cc1 (stereo not drawn)	?	3.1%	?	?	2.6%	-30.0%
CC(Cl)C(=O)NC(=O)NC12CC3CC(CC(C3)C1)C2 (stereo not drawn)	20.6µM*	-7.9%	16.4µM*	-4.2%	-6.4%	-25.3%
C[C@@]12CCC=C[C@H]1[C@H](c1ccc3ccccc3c1Br)N(Cc1ccccc1)C2=O	18.4µM*	?	?	?	?	-35.3%
COc1ccccc1N1CCN(C(=O)C2CCCN(c3ncnc4c3nc3n4CCCCC3)C2)CC1 (stereo not drawn)	16.4µM*	-24.8%	14.6µM*	-25.9%	-9.9%	-17.6%
Cc1ccc(NC(=O)CSc2nc3ccccc3c(=O)n2CCCC(=O)N2CCCC2)cc1	20.6µM*	-8.0%	18.4µM*	?	-8.4%	-3.4%
Oc1ccc(N=Cc2ccc(OCc3ccccc3)cc2)cc1	20.6µM*	?	20.6µM*	11.2µM*	?	-106.4%
COc1cc2c(cc1NC(=O)CSc1nccn1C)oc1ccccc12	18.4µM*	1.5%	?	-4.6%	-10.0%	-23.3%
CC(=O)OC1CCC2(C)C(CCC3(C)C2C(=O)C=C2C4CC(C)(C(=O)OCCN5CCCCC5)CCC4(C)CCC23C)C1(C)C (stereo not drawn)	-7.9%	·	8.3%	·	·	·
CCn1cc(C(=O)N[C@@H](CCSC)C(=O)NC(C)(C)CO)c(=O)c2cc3c(cc21)OCO3	-6.2%	-6.5%	-8.7%	-22.1%	0.6%	-0.9%
Cc1ccc2c(c1)c1c3n2CCN(C(=O)CCl)C3CCC1 (stereo not drawn)	3.26µM*	16.4µM*	4.61µM*	?	?	-102.3%
CCC1CN(CCC(=O)N2CCN(c3ncccn3)CC2)Cc2cc(OC)ccc2O1 (stereo not drawn)	-13.6%	·	-2.9%[9.04 µM]	·	·	·

High-throughput results as filed in PubChem BioAssay.
